From PubChem BioAssay AID651946 (Broad Institute, 2012)
Entries with a potency or affinity are not part of this list. Calls of active or inactive are those of the source.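 The calls were made as follows: active = toxic compound whose fitted half-effect dose of signal loss is at most twice its top tested dose; inconclusive = flat fit losing 30 to 70% signal, or poor fit; inactive = the rest.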

Experiment: HeLa cell viability loss – plate reader, dry powder, cytotoxicity control, dose response (AID 651946)
Conditions: ATP luminescence (CellTiter-Glo), 48 h; series mostly up to 26 µM

Structure (SMILES) | outcome
c1ccc(-c2nnc(SCC3CC3)o2)cc1 | inactive
Fc1ccccc1-c1nnc(SCc2ccccc2)o1 | inactive
Fc1ccc(Cn2cc(CSc3nnc(C4CCC4)o3)nn2)cc1 | inactive
COCCSc1nnc(-c2ccccc2)o1 | inactive
c1ccc(CCc2nnc(-c3ccccc3)o2)cc1 | inactive
Clc1ccccc1-c1nnc(SCc2ccccc2)o1 | inactive
c1ccc(-c2nnc(SCc3cccnc3)o2)cc1 | inactive
Cc1ccccc1-c1nnc(SCc2ccccc2)o1 | inactive
Fc1ccccc1CSc1nnc(-c2ccccc2)o1 | inactive
FC(F)(F)CNCCSc1nnc(-c2ccccc2)o1 | inactive
O=S(=O)(Cc1ccccc1)c1nnc(-c2ccccc2)o1 | inactive
Clc1cccc(-c2nnc(SCc3ccccc3)o2)c1 | inactive
COc1ccccc1-c1nnc(SCc2ccccn2)o1 | inactive
c1ccc(CSc2ncc(-c3ccccc3)o2)cc1 | inactive
Brc1ccc(CSc2nnc(-c3ccccc3)o2)cc1 | inactive
